Data taken from PubChem BioAssay (Tox21).
Results filed as inconclusive are left out. Calls of active or inactive are those of the source. Unless noted, calls come from the whole dose curve.

How the values were obtained:
[1] = Nuclear factor erythroid 2-related factor 2/antioxidant responsive element (Nrf2/ARE) small molecule agonists: qHTS cell viability counter screen in human keratinocytes (AID 1919968; active = well fitted curve in the direction sought with a large enough effect in the repeat runs; an effect the other way counts as inactive or inconclusive; note: nearly all actives have a fitted effect of over 55% in size; note: potency is the fitted concentration of half-maximal effect)
Method in brief: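 Cytotoxicity was multiplexed with the Nrf2/ARE luciferase assay in the same wells. Stably transfected HaCaT keratinocytes were treated with test compounds for 23 h at 37 C. Cell viability was then measured by CellTiter-Fluor fluorescence.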

[2] = Nuclear factor erythroid 2-related factor 2/antioxidant responsive element (Nrf2/ARE) small molecule agonists: luciferase reporter gene qHTS assay in human keratinocytes (AID 1919969); note: nearly all actives have a fitted effect of over 35% in size; note: potency is the fitted concentration of half-maximal effect
[3] = target: Gonadotropin-releasing hormone receptor (Homo sapiens) (UniProt P30968); test: Human gonadotropin-releasing hormone receptor (GnRHR) small molecule agonists, calcium flux assay in GnRHR-HEK293 cells (AID 1920063); note: nearly all actives have a fitted effect of over 35% in size
Chain of Gonadotropin-releasing hormone receptor (Homo sapiens) (P30968 whole entry, looked up): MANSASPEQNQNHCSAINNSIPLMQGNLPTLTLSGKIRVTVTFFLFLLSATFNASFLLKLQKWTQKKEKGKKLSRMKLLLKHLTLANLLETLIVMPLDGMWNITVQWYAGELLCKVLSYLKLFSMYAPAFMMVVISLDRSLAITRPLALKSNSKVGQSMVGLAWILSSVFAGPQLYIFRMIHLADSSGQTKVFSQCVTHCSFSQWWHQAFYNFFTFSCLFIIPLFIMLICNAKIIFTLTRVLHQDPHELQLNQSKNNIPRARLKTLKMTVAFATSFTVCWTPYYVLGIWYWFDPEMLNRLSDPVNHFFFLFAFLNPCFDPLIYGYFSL
Method in brief: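 Agonist activity was measured as intracellular calcium flux in HEK293 cells engineered to stably express human GnRHR. After dye loading for 1 hour at 37 C, compounds in DMSO were added and fluorescence was followed for 3 minutes.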

[4] = target: KiSS-1 receptor (Homo sapiens) (UniProt Q969F8); test: Human kisspeptin (KISS1R) small molecule agonists, calcium flux assay in KISS1R-HEK293 cells (AID 1920064; active = well fitted curve in the direction sought with a large enough effect in the repeat runs; an effect the other way counts as inactive or inconclusive)
Chain of KiSS-1 receptor (Homo sapiens) (Q969F8 whole entry, looked up): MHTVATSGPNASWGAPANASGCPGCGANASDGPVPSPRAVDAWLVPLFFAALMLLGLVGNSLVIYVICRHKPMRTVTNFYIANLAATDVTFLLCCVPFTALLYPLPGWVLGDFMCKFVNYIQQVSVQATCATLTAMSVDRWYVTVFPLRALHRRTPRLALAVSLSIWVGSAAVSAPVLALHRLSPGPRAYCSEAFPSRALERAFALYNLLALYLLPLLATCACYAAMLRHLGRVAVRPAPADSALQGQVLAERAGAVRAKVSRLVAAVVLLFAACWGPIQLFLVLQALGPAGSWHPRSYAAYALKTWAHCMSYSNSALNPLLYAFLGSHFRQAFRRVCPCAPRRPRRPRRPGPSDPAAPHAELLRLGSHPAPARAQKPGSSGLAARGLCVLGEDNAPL
Method in brief: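 Agonist activity is monitored as intracellular calcium rise in engineered HEK293 cells carrying human KISS1R. Cells are dye-loaded for 1 h at 37 C before compound addition, and fluorescence is recorded for 3 min.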

[5] = G protein-coupled receptor (GPCR) small molecule agonists, calcium flux assay: HEK293 wild type cell line counter screen (AID 1920065)
Method in brief: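 Seed cells, incubate 18 h (37 C, 5% CO2); add calcium dye, 1 h at 37 C; pin-transfer compounds, ATP control or DMSO; read fluorescence 480/540 nm each second for 3 min.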

[6] = p53 small molecule agonists, cell-based qHTS assay with rat liver microsomes (AID 1963578); note: potency is the fitted concentration of half-maximal effect
Method in brief: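 Agonist mode in p53RE-bla reporter cells, with compounds co-incubated 16 h at 37 C alongside 0.5 mg/mL rat liver microsomes and 0.5 mg/mL NADPH (final), followed by a 2 h LiveBLAzer detection step.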

[7] = p53 small molecule agonists, cell-based qHTS assay: qHTS cell viability counter screen (AID 1963581); note: nearly all actives have a fitted effect of over 45% in size; note: potency is the fitted concentration of half-maximal effect
Method in brief: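 Viability was counter-screened in parallel with the p53 agonist reporter by measuring intracellular ATP luminescence in the same HCT-116 p53RE-bla wells after 16 h compound treatment at 37 C.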

[8] = p53 small molecule agonists, cell-based qHTS assay (AID 1963582; active = well fitted activation curve with a large enough effect in the signal ratio in the repeat runs, not every such curve was filed as active; the % refers to the signal ratio; note: potency is the fitted concentration of half-maximal effect)
Method in brief: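 Cells carrying a p53-responsive bla reporter are treated with test compounds for 16 h at 37 C; beta-lactamase activity is then detected with LiveBLAzer B/G FRET substrate after 2 h at room temperature.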

[9] = target: 5-hydroxytryptamine receptor 2A (Homo sapiens) (UniProt P28223); test: 5-hydroxytryptamine receptor 2A (HTR2A) small molecule antagonists, cell-based qHTS assay (AID 1963586); note: nearly all actives have a fitted effect of over 45% in size; note: potency is the fitted concentration of half-maximal effect
Chain of 5-hydroxytryptamine receptor 2A (Homo sapiens) (P28223 whole entry, looked up): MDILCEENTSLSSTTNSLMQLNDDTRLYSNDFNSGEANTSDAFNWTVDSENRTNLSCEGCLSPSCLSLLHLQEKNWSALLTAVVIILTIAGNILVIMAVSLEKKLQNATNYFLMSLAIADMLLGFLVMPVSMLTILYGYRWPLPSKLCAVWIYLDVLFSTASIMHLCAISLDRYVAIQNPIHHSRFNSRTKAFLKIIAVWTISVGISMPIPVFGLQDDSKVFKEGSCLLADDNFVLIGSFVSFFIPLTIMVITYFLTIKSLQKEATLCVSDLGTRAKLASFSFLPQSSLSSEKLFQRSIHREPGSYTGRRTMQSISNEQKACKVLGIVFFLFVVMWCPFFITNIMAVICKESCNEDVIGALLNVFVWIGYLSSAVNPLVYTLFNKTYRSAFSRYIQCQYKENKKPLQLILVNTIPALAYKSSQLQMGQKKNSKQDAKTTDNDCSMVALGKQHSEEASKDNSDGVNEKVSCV
Method in brief: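 CHO cells stably expressing human HTR2A were plated for 18 h at 37 C, then loaded with calcium dye for 1 h. Compounds were preincubated 5 min at room temperature before DOI (4 nM solution) was added. Kinetic fluorescence was read for 3 min.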

[10] = target: 5-hydroxytryptamine receptor 2A (Homo sapiens) (UniProt P28223); test: 5-hydroxytryptamine receptor 2A (HTR2A) small molecule agonists, cell-based qHTS assay (AID 1963587); note: nearly all actives have a fitted effect of over 30% in size; note: potency is the fitted concentration of half-maximal effect
Method in brief: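 HTR2A-CHO cells, plated 18 h at 37 C/5% CO2, dye-loaded 1 h at 37 C; compounds in DMSO added by pin tool (agonist mode). Intracellular calcium flux read as kinetic fluorescence on FDSS over 2 min at 1 s intervals.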

[11] = target: Muscarinic acetylcholine receptor M1 (Homo sapiens) (UniProt P11229); test: Cholinergic receptor muscarinic 1 (CHRM1) small molecule agonists, cell-based qHTS assay (AID 1963589); note: nearly all actives have a fitted effect of over 35% in size
Chain of Muscarinic acetylcholine receptor M1 (Homo sapiens) (P11229 whole entry, looked up): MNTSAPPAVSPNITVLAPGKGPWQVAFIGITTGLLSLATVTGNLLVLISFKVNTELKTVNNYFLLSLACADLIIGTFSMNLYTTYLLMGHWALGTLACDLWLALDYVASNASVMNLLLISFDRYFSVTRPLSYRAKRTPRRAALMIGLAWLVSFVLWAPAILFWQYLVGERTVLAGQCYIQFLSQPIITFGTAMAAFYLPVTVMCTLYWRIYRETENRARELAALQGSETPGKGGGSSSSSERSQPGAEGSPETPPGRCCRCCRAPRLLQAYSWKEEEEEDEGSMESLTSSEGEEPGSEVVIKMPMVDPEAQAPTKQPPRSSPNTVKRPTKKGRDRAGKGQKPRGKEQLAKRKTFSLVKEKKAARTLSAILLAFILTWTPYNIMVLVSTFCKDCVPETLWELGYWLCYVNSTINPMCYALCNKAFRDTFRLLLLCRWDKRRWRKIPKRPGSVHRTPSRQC
Method in brief: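 Cells were plated and incubated 18 h at 37 C/5% CO2, loaded with calcium dye for 1 h at 37 C, then treated with compounds in DMSO. Fluorescence was recorded kinetically at 1 sec intervals.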

[12] = target: Beta-2 adrenergic receptor (Homo sapiens) (UniProt P07550); test: Adrenergic beta2 receptor (ADRB2) small molecule antagonists, cell-based qHTS assay (AID 1963592); note: series mostly up to about 92 µM; nearly all actives have a fitted effect of over 50% in size
Chain of Beta-2 adrenergic receptor (Homo sapiens) (P07550 whole entry, looked up): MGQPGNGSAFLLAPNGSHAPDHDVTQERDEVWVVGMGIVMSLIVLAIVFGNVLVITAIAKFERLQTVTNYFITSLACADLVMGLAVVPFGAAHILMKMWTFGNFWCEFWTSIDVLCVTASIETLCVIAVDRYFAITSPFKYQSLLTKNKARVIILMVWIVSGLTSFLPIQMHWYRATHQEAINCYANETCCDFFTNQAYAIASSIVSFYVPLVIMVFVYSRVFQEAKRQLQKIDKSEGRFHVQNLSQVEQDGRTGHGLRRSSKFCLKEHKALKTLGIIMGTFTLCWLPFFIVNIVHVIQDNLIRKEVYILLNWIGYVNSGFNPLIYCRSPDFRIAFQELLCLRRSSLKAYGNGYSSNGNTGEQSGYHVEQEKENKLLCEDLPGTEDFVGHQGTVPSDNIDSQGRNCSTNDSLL
Method in brief: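 Assay format: CHO-ADRB2 cells, 18-20hr seeding at 37C/5% CO2, then compound plus 1nM isoproterenol agonist mix for 0.5hr RT. Homogeneous time-resolved fluorescence cAMP detection after 1hr, expressed as 665/615 nm ratio.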

[13] = target: Beta-2 adrenergic receptor (Homo sapiens) (UniProt P07550); test: Adrenergic beta2 receptor (ADRB2) small molecule agonists, cell-based qHTS assay (AID 1963593);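 note: CHO cells stably overexpressing human ADRB2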
Method in brief: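 CHO cells stably over-expressing ADRB2 were plated overnight at 37C, then dosed with compounds plus a stimulation mix containing 100uM IBMX and 25uM Ro-20-1724 for 0.5hr at room temperature. cAMP was measured by HTRF competition, 1hr.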

[14] = target: D(2) dopamine receptor (Homo sapiens) (UniProt P14416); test: Dopamine D2 receptor (DRD2) small molecule antagonists, cell-based qHTS assay (AID 1963595; active = well fitted inhibition curve with a large enough effect in the signal ratio in the repeat runs, with a control signal flat; the % refers to the signal ratio)
Chain of D(2) dopamine receptor (Homo sapiens) (P14416 whole entry, looked up): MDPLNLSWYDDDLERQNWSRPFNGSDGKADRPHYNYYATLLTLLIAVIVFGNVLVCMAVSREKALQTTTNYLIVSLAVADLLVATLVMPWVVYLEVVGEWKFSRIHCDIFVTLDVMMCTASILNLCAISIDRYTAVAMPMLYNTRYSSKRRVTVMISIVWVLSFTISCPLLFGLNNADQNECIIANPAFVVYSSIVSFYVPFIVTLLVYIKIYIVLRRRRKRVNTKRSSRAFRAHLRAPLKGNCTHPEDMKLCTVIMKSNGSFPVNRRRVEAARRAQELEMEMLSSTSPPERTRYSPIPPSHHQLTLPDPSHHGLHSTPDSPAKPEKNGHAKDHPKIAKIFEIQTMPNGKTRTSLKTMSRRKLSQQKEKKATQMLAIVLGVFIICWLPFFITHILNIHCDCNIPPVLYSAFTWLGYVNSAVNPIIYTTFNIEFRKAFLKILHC
Method in brief: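 HEK293 cells stably expressing DRD2 were preincubated with 0.1 mM Ro20-1724, then with compound for 10 min at room temperature. Cells were stimulated with 200 nM NKH477 plus 12 nM quinpirole for 30 min, and cAMP was read by HTRF.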

[15] = p53 small molecule agonists, cell-based qHTS assay with rat liver microsomes: qHTS cell viability counter screen (AID 1963580); note: nearly all actives have a fitted effect of over 45% in size; note: potency is the fitted concentration of half-maximal effect
Method in brief: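 Counter screen for cytotoxicity under metabolic activation: rat liver microsomes and NADPH, 0.5 mg/mL final each, added with compounds to p53RE-bla HCT-116 cells; 16 h at 37 C, then ATP luminescence read.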

[16] = target: Muscarinic acetylcholine receptor M1 (Homo sapiens) (UniProt P11229); test: Cholinergic receptor muscarinic 1 (CHRM1) small molecule antagonists, cell-based qHTS assay (AID 1963588); note: nearly all actives have a fitted effect of over 40% in size
Method in brief: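 Compounds were tested at 15 concentrations in three independent runs. Dye-loaded CHRM1-CHO cells were exposed 5 min at room temperature before stimulation by acetylcholine added at 50nM. Intracellular calcium was read kinetically on FDSS for 3 min.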

[17] = cAMP Responsive Elements (CRE) small molecule agonists, cell-based qHTS assay (AID 1963590)
Method in brief: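 Cells carrying a CRE-driven beta-lactamase reporter (HEK 293T) are seeded, incubated overnight (18 h), and treated with test compounds for 3 h at 37 C; reporter activity is then detected with a FRET substrate after 2 h at room temperature.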

[18] = cAMP Responsive Elements (CRE) small molecule antagonists, cell-based qHTS assay (AID 1963591; active = well fitted inhibition curve with a large enough effect in the signal ratio in the repeat runs, not every such curve was filed as active; the % refers to the signal ratio)
Method in brief: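 Cells (CRE-bla HEK 293T, DMEM with 10% dialyzed FBS and 25 mM HEPES) are seeded and incubated 18 h. Compounds are added with NKH477 agonist at 0.25 uM final for 3 h, then FRET substrate for 2 h.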

[19] = target: D(2) dopamine receptor (Homo sapiens) (UniProt P14416); test: Dopamine D2 receptor (DRD2) small molecule agonists, cell-based qHTS assay (AID 1963594); note: nearly all actives have a fitted effect of over 35% in size
Method in brief: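 HEK293 cells stably expressing DRD2 were cultured 24 h at 37 C, then given Ro20-1724 (0.1 mM final) and compounds for 10 min at room temperature. NKH477 (200nM) was then added for 30 min. cAMP was read by HTRF.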

[20] = p53 small molecule agonists, cell-based qHTS assay with human liver microsomes: qHTS cell viability counter screen (AID 1963579); note: nearly all actives have a fitted effect of over 45% in size; note: potency is the fitted concentration of half-maximal effect
Method in brief: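 Metabolically activated exposure: compounds, human liver microsomes and NADPH (0.5 mg/mL final apiece) were added to p53RE-bla cells seeded 5 h earlier, left 16 h at 37 C, and then assessed for viability by CellTiter-Glo luminescence.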

Measured: Potency

COc1cc(Cl)c(OC)cc1Cl
not listed: [15] | [16] | [17] | [18] | [19] | [20]
inactive: all other assays above

CCOc1cc(OP(=S)(OC)OC)nc(CC)n1
not listed: [12] | [20]
inactive: all other assays above

COc1cc(CC(C)N)cc(OC)c1OC (centres undefined)
active: [9] 0.228 µM | [10] 0.265 µM
not listed: [7] | [12] | [13] | [19]
inactive: all other assays above

CNC(=O)O/N=C(/CSC)C(C)(C)C
not listed: [6] | [14]
inactive: all other assays above

O=C(CCCCl)c1ccc(F)cc1
not listed: [13] | [15]
inactive: all other assays above

CC(C)CBr
not listed: [7] | [13]
inactive: all other assays above

CCC[CH2][Sn]([CH2]CCC)([O]C(C)=O)[O]C(C)=O
active: [1] 0.219 µM | [2] 0.0978 µM
not listed: [8] | [17]
inactive: all other assays above

O=c1oc2ccccc2c(O)c1Cc1c(O)c2ccccc2oc1=O
active: [8] 5 µM
not listed: [7] | [9] | [10] | [11] | [16] | [17]
inactive: all other assays above

Cc1cc(C(C)(C)c2ccc(O)c(C)c2)ccc1O
active: [1] 58.2 µM | [9] 35.7 µM | [10] 52.3 µM
not listed: [8] | [13] | [17] | [18] | [20]
inactive: all other assays above

CN1[C@@H]2CC[C@H]1CC(O)C2 (some centres undefined)
not listed: [7] | [13]
inactive: all other assays above

O=C(CCl)NCO
not listed: [13] | [20]
inactive: all other assays above

CC(C)(OO)c1ccccc1
not listed: [13] | [18] | [19] | [20]
inactive: all other assays above

c1cc[n+]2c(c1)-c1cccc[n+]1CC2
not listed: [7] | [8] | [20]
inactive: all other assays above

c1ccc2cc3c(cc2c1)-c1cccc2cccc-3c12
active: [6] 18 µM
not listed: [7] | [8] | [9] | [17] | [18]
inactive: all other assays above

COc1cccc([C@@]2(O)CCCC[C@@H]2CN(C)C)c1
not listed: [7] | [9] | [10] | [11] | [16] | [18]
inactive: all other assays above

CCOC(=O)/C=C(C)/C=C/C[C@@H](C)CCCC(C)C
active: [2] 68.6 µM
not listed: [9] | [13] | [15] | [18]
inactive: all other assays above

N#CNC#N
not listed: [7] | [13] | [19]
inactive: all other assays above

CC1=NNC(=O)N(/N=C/c2cccnc2)C1
not listed: [7] | [13]
inactive: all other assays above

CCOP(=S)(OCC)Oc1nc(Cl)n(C(C)C)n1
not listed: [6]
inactive: all other assays above

COC(=O)c1ccccc1S(=O)(=O)NC(=O)N(C)c1nc(C)nc(OC)n1
not listed: [9] | [13] | [14] | [15] | [16]
inactive: all other assays above

N#Cc1sc2c(=O)c3ccccc3c(=O)c=2sc1C#N
active: [1] 6.11 µM | [2] 2.17 µM | [20] 5.13 µM | [15] 16.2 µM | [7] 4.08 µM
not listed: [8] | [9] | [12] | [13] | [17] | [18]
inactive: all other assays above

COC1=CC(=O)O[C@@H](CCc2ccccc2)C1
not listed: [7] | [8] | [12] | [13] | [17]
inactive: all other assays above

N#CSCc1ccccc1
active: [2] 68.9 µM
not listed: [7] | [8] | [10] | [15] | [18]
inactive: all other assays above

O=S(=O)(O)C(F)(F)C(F)(F)C(F)(F)C(F)(F)F
active: [2] 72.7 µM
inactive: [1] | [3] | [4] | [5] | [6] | [9] | [10] | [16] | [11] | [14]

CCCCCCCCBr
not listed: [7] | [10] | [13] | [15] | [19]
inactive: all other assays above

Oc1ccc2c3c1O[C@H]1[C@@H](O)C=C[C@H]4[C@@H](C2)NCC[C@@]341
not listed: [9] | [20]
inactive: all other assays above

CNC(=O)Oc1cc(C)cc(C(C)C)c1
not listed: [6] | [13] | [18]
inactive: all other assays above

Cc1ccccc1C(=O)Nc1cccc(OC(C)C)c1
not listed: [7] | [8] | [17] | [18] | [20]
inactive: all other assays above

CCOC(=O)C1(c2ccccc2)CCN(CCc2ccc(N)cc2)CC1
not listed: [7] | [9] | [11] | [13] | [15] | [16] | [19]
inactive: all other assays above

CCS(=O)(=O)CCSP(=O)(OC)OC
active: [2] 61.1 µM
not listed: [6] | [14] | [18]
inactive: all other assays above

Cn1c(CCCC(=O)O)nc2cc(N(CCCl)CCCl)ccc21
not listed: [6] | [13] | [18]
inactive: all other assays above
